Experiment [1] has as its system HeLa. Briefly: Primary qHTS to identify gynecologic anti-cancer compounds using libraries of approved drugs and bioactive compounds (AID 1345084). Note: nearly all actives have a fitted effect of over 55% in size. The conditions noted are these: Gynecologic cancer cell panel viability, ATPlite luminescence, 48 h; series mostly up to 57.5 µM. The gist of the method: (§1)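 In this quantitative HTS, cell killing is estimated from loss of ATP-dependent luciferase light. Cells see five compound concentrations over a 48 h exposure.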
On the technique in general: Quantitative high-throughput screening tests each substance at several concentrations.

Experiment [2] relates to Hek293T. Described as above. The conditions noted are these: Gynecologic cancer cell panel viability, ATPlite luminescence, 48 h, control line for the selectivity index; series mostly up to 57.5 µM. The gist of the method:
as §1
A general note: In ATP-based viability assays light output follows the ATP content of the culture.

The test system of experiment [3] is JEG-3. The experiment is described as above. The conditions noted are these: Gynecologic cancer cell panel viability, ATPlite luminescence, 48 h; series mostly up to 57.5 µM. The gist of the method:
as §1

For experiment [4], the system named is OV90. Described as above. The conditions noted are these: Gynecologic cancer cell panel viability, ATPlite luminescence, 48 h; series mostly up to 57.5 µM. The gist of the method: as §1
For experiment [5], the system named is PA-1. Described as above. The conditions noted are these: Gynecologic cancer cell panel viability, ATPlite luminescence, 48 h; series mostly up to 57.5 µM. The gist of the method: as §1
The subject of experiment [6] is SKOV3. The description is as above. The conditions noted are these: Gynecologic cancer cell panel viability, ATPlite luminescence, 48 h; series mostly up to 57.5 µM. The gist of the method:
as §1

In experiment [7] the test system is Tov-21-G. The experiment is described as above. The conditions noted are these: Gynecologic cancer cell panel viability, ATPlite luminescence, 48 h; series mostly up to 57.5 µM. The gist of the method:
as §1

For experiment [8], the system named is Tov112D. The experiment is described as above. The conditions noted are these: Gynecologic cancer cell panel viability, ATPlite luminescence, 48 h; series mostly up to 57.5 µM. The gist of the method: as §1
Experiment [9] can be described thus: Drug repurposing screens with cells derived from glioblastoma tumor samples (AID 1345199). Note: nearly all actives have a fitted effect of over 40% in size. The conditions noted are these: GBM patient neurospheres viability, ATP luminescence, 48 h. The gist of the method:
(§2)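 Four patient lines of CD133+ GBM neurospheres were screened at several concentrations; hits were retested in those lines plus three slower-growing GBM lines, using 48-hour treatment and ATP-based viability.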

Experiment [10] concerns astro. Described as above. The conditions noted are these: viability, ATP luminescence, 48 h; series mostly up to 45.9 µM. The gist of the method: as §2
Setting [11] is: at 45.9 µM (top of the series), tumour line B.
Setting [12] is: at 45.9 µM (top of the series), tumour line D.
Where [13] appears, read: at 46.1 µM (top of the series), tumour line C.
Where [14] appears, read: at 20 µM (top of the series), tumour line C.
[15] abbreviates: at 21.2 µM (top of the series), tumour line B.

Several values for one entry are separate records, joined by “and”; a condition that tells them apart may be missing. Identical values can stand only once. Inconclusive results are not listed. A structure can be active in one record and inactive in another. Activity calls are given as the source filed them. Calls come from the whole dose curve; as a rule, active = well fitted curve in the direction sought with a large enough effect; inconclusive = small, poorly fitted or top-dose-only effect, or another doubt; inactive = no such curve, though single readings can be large; an effect the other way counts as inactive or inconclusive.
% is set by controls: 0 for no effect and ±100 for the full control effect; potency is the fitted concentration of half-maximal effect.

With `c1ccc(CN(CC2=NCCN2)c2ccccc2)cc1`, the Potency result in [1], in experiment [2], in [3], in experiment [4], in experiment [5] and in experiment [6] was “inactive” throughout. Also, the Potency result in experiment [7], in [8] and in experiment [10] was “inactive” each time. In addition, the activity, negative = cell killing in experiment [9] (setting [11]) is -15.8% (inactive); in experiment [9] (setting [12]) it was -19.1% (inactive); in experiment [9] (setting [13]), -20.7% (inactive).

On to `Nc1ccc(S(=O)(=O)Nc2ccccc2)cc1`, for which the Potency result in experiment [1], in experiment [2], in experiment [3], in [4], in experiment [5] and in [6] was “inactive” in each case. Also, the Potency entry in experiment [7], in [8] and in experiment [10] was “inactive” throughout. Moreover, the activity, negative = cell killing in [9] (setting [11]) was 11.7% (inactive); in experiment [9] (setting [12]) it was -2.38% (inactive); in [9] (setting [13]) it was -16.6% (inactive).

In the case of `CC(C)(O)c1ccccc1CC[C@@H](SCC1(CC(=O)O)CC1)c1cccc(/C=C/c2ccc3ccc(Cl)cc3n2)c1`, the Potency entry in experiment [1], in experiment [2], in [3], in [4], in experiment [5] and in [7] was “inactive” in each case. For the same molecule, the Potency entry in [8] was “inactive”. Further, the Potency entry in [6] was “inactive and 35.5 µM (active)”; in experiment [10], 20 µM (active). In addition, the activity, negative = cell killing was -2.34% (inactive) in experiment [9] (setting [11]), -14.4% (inactive) in experiment [9] (setting [12]) and -19.5% (inactive) in experiment [9] (setting [13]).

`CCCCC(CC)COC(=O)c1ccccc1O` (stereo not drawn): the Potency result in [1], in experiment [2], in experiment [3], in experiment [4], in experiment [5] and in experiment [6] was “inactive” throughout. The Potency result in experiment [7], in experiment [8] and in experiment [10] was “inactive” in each case. Further, the values for the activity, negative = cell killing in experiment [9] (setting [11]), in experiment [9] (setting [12]) and in [9] (setting [13]) were -9.83% (inactive), -3.06% (inactive) and 2.02% (inactive), respectively.

Regarding `CCCCOc1cc(C(=O)OCCN(CC)CC)ccc1N`, the Potency result in experiment [1], in experiment [2], in experiment [3], in experiment [4], in [5] and in experiment [6] was “inactive” each time. For the same molecule, the Potency result in [7], in experiment [8] and in experiment [10] was “inactive” each time. Besides, the activity, negative = cell killing in experiment [9] (setting [14]) is -6.35% (inactive); in experiment [9] (setting [15]) it was -29.6% (inactive). In addition, the Potency in [9] (tumour line A) is 11.2 µM (active).

For the molecule `Cc1c(Cl)cccc1Nc1ccccc1C(=O)O`, the Potency entry in experiment [1], in [2], in experiment [3], in experiment [4], in experiment [5] and in experiment [6] was “inactive” throughout. Further, the Potency entry in [7] and in [8] was “inactive” in each case. The activity, negative = cell killing in experiment [9] (setting [11]) is -21.5% (inactive); in experiment [9] (setting [12]), -17% (inactive); in experiment [9] (setting [13]) it was -5.72% (inactive). In addition, the Potency in experiment [10] was 11.2 µM (active).

As for `CC1=C(CC(=O)O)c2cc(F)ccc2/C1=C\c1ccc(S(C)=O)cc1` (stereo not drawn), the Potency entry in [1], in experiment [2], in experiment [3], in [4], in [5] and in experiment [6] was “inactive” throughout. The Potency result in experiment [7], in experiment [8] and in experiment [10] was “inactive” in each case. Moreover, the activity, negative = cell killing in experiment [9] (setting [11]) is -9.8% (inactive); in experiment [9] (setting [12]) it was -10.1% (inactive); in experiment [9] (setting [13]), -18.8% (inactive).

On to `NCCNCCNCCN`, for which the Potency entry in experiment [1], in experiment [2], in experiment [3], in [4], in experiment [5] and in experiment [6] was “inactive” throughout. For the same molecule, the Potency result in [7], in [8] and in experiment [10] was “inactive” each time. For the same molecule, the activity, negative = cell killing in [9] (setting [11]) was -6% (inactive); in experiment [9] (setting [12]) it was -28.2% (inactive); in experiment [9] (setting [13]), -8.15% (inactive).

As for `CCN(CC)CCNC(C(=O)OCCC(C)C)c1ccccc1` (stereo not drawn), the Potency result in experiment [1], in [2], in experiment [3], in experiment [4], in [5] and in experiment [6] was “inactive” each time. Further, the Potency result in experiment [7], in [8] and in experiment [10] was “inactive” in each case. For the same molecule, the activity, negative = cell killing in experiment [9] (setting [11]) is -12.5% (inactive); in experiment [9] (setting [13]), 6.2% (inactive). Moreover, the Potency in experiment [9] (tumour line A) was 25.1 µM (active).

Take `O=C(O)Cc1sc(-c2ccccc2)nc1-c1ccc(Cl)cc1`: the Potency entry in experiment [1], in [2], in [3], in [4], in [5] and in experiment [6] was “inactive” in each case. For the same molecule, the Potency result in experiment [7], in experiment [8] and in experiment [10] was “inactive” in each case. In addition, the activity, negative = cell killing in experiment [9] (setting [12]) was -34% (inactive) and -7.66% (inactive); in experiment [9] (at 46 µM (top of the series), tumour line A), -38.9% (inactive); in [9] (setting [13]), -4.36% (inactive) and -11.1% (inactive).

On to `CN1CCOC(c2ccccc2)c2ccccc2C1` (stereo not drawn), for which the Potency result in experiment [1], in experiment [2], in [3], in experiment [4], in [5] and in experiment [6] was “inactive” throughout. Besides, the Potency result in experiment [7], in experiment [8] and in [10] was “inactive” each time. Besides, the activity, negative = cell killing was 10.6% (inactive) in [9] (setting [14]); -10.4% (inactive) in [9] (setting [15]); -4.89% (inactive) in experiment [9] (at 21.2 µM (top of the series), tumour line D).

On to `COc1cc(C)c(Cc2cnc(N)nc2N)cc1OC`, for which the Potency entry in experiment [1], in [2], in [3], in experiment [4], in [5] and in experiment [6] was “inactive” in each case. The Potency result in [7], in experiment [8] and in experiment [10] was “inactive” each time. Besides, the activity, negative = cell killing in [9] (setting [11]) is -4.72% (inactive); in experiment [9] (setting [12]), -19.5% (inactive); in experiment [9] (setting [13]) it was -26.1% (inactive).

Regarding `Cc1cc(CC(=O)O)n(C)c1C(=O)c1ccc(Cl)cc1`, the Potency result in experiment [1], in experiment [2], in [3], in experiment [4], in experiment [5] and in experiment [6] was “inactive” throughout. The Potency result in experiment [7], in experiment [8] and in [10] was “inactive” each time. Also, the activity, negative = cell killing in [9] (setting [11]) was -19.5% (inactive) and -0.106% (inactive); in experiment [9] (setting [12]), -15.6% (inactive) and -2.2% (inactive); in [9] (setting [13]) it was -19.2% (inactive) and -21.6% (inactive).

`Oc1cccc(O)c1`: the Potency entry in [1], in [2], in experiment [3], in experiment [4], in [5] and in experiment [6] was “inactive” in each case. The Potency entry in experiment [7], in experiment [8] and in experiment [10] was “inactive” throughout. Besides, the results for the activity, negative = cell killing in experiment [9] (setting [11]), in [9] (setting [12]) and in experiment [9] (setting [13]) were -16.6% (inactive), -5.28% (inactive) and 27.8% (inactive), respectively.

In the case of `Cc1cc(C(C#N)c2ccc(Cl)cc2)c(Cl)cc1NC(=O)c1cc(I)cc(I)c1O` (stereo not drawn), the Potency result in [1], in experiment [2], in experiment [3], in [4], in [5] and in [6] was “inactive” throughout. For the same molecule, the Potency result in experiment [7] and in experiment [8] was “inactive” throughout. In addition, the Potency in [10] was 3.98 µM (active).

In the case of `Cc1ccc(C(C)C)cc2c(C)ccc1-2`, the Potency entry in experiment [1], in experiment [2], in experiment [3], in experiment [4], in [5] and in experiment [7] was “inactive” each time. Also, the Potency result in experiment [8] and in experiment [10] was “inactive” each time. In addition, the values for the activity, negative = cell killing in experiment [9] (setting [11]), in [9] (setting [12]) and in experiment [9] (setting [13]) were -9% (inactive), 5.15% (inactive) and -3.49% (inactive), respectively.

The values are drawn from PubChem BioAssay (NCATS).
